G9a block: qHTS Assay for Inhibitors of Histone Lysine Methyltransferase G9a | AID 504332, 2011 | Potency, µM (titrated, usually from 102 µM), for inactives: at the highest dose activity, negative = inhibition, most hits filed as inhibitors | 350,000 tested, 8.8% active | Histone-lysine N-methyltransferase EHMT2 (Homo sapiens), Q96KQ7 | G9a H3K9 monomethylation, AlphaScreen, 2 h; note: potency is the fitted concentration of half-maximal effect; % is set by controls: 0 for no effect and ±100 for the full control effect; nearly all actives have a fitted effect of over 75% in size
Target sequence (Q96KQ7 913-1193 limits assumed): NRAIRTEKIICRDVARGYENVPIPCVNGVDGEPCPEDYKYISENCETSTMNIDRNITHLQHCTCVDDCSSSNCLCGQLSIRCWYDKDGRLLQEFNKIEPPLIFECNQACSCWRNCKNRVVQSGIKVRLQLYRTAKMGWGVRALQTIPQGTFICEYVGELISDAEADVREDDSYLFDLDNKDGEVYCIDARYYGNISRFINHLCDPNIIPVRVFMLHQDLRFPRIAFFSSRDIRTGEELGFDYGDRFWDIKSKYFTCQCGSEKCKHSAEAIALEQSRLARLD
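Chemiluminescent proximity detection of H3K9 monomethylation, read after 10 min bead incubation in the dark. Reaction: 20 nM G9a, 500 nM biotin-H3K9 peptide, 20 uM SAM cofactor, 2 h, room temperature, following 15 min enzyme-compound preincubation.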
PI5P4Ka inh: qHTS for Inhibitors of phosphatidylinositol 5-phosphate 4-kinase (PI5P4K) | Phosphatidylinositol 5-phosphate 4-kinase type-2 alpha (Homo sapiens), P48426 | PI5P4Kalpha enzyme, ADP-Glo luminescence, 60 min; stronger effect = lower value | max response, % | 330,000 tested, 1.2% active | AID 652105, 2013; active = max response of -50% or lower; inconclusive = between -30% and -50%; inactive = -30% or higher; note: value at the top dose of about 77 µM; % is set by controls: 0 for no effect and ±100 for the full control effect
Target sequence (P48426 whole entry, looked up): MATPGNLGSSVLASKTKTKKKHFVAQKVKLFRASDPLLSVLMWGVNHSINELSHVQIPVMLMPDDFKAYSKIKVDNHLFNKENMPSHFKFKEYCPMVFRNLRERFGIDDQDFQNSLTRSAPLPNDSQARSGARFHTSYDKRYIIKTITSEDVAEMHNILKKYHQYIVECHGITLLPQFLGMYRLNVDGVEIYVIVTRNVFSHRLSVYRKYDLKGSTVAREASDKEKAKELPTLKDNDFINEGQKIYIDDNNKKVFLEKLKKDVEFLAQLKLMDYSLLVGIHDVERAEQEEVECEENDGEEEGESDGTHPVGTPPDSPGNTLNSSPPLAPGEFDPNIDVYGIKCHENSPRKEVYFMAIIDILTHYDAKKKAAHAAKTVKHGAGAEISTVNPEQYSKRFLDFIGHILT
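Quantitative HTS of the MLSMR library against PI5P4Kalpha with substrate. ATP added last at 5 microM final; room temperature, 60 minutes. Remaining ATP depleted, ADP converted and read as luminescence.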
BAZ2B block: qHTS Assay for Inhibitors of BAZ2B | AlphaScreen BAZ2B-H3K14Ac peptide displacement | Bromodomain adjacent to zinc finger domain protein 2B (Homo sapiens), Q9UIF8 | AID 504333, 2011 | Potency, µM (series often up to 114 µM), inactives show at the highest dose activity change, negative = inhibition, most hits filed as inhibitors | 360,000 tested, 4.4% active; note: potency is the fitted concentration of half-maximal effect; % is set by controls: 0 for no effect and ±100 for the full control effect; nearly all actives have a fitted effect of over 60% in size
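Compounds, titrated to a top concentration of 110 uM, were incubated 30 min at room temperature with preformed BAZ2B/acetyl-K14 H3 peptide complex (50 nM each). Proximity signal was measured by AlphaScreen after 20 min with beads.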
L3MBTL1 block: qHTS Assay for the Inhibitors of L3MBTL1; AlphaScreen L3MBTL1–H3K9me1 peptide binding; Lethal(3)malignant brain tumor-like protein 1 (Homo sapiens), Q9Y468; AID 485360, 2010; Potency, µM (titrated, usually from 57.1 µM), inactives show top-dose activity, negative = inhibition, actives largely listed as inhibitors; 230,000 tested, 0.66% active; note: potency is the fitted concentration of half-maximal effect; % is set by controls: 0 for no effect and ±100 for the full control effect; nearly all actives have a fitted effect of over 60% in size
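First, the protein-peptide complex forms for 30 min at room temperature (L3MBTL1 50 nM, biotinylated H3K9me1 peptide 75 nM). Next, compounds are pin-transferred and incubated 30 min. Finally, AlphaScreen beads are added and read after 30 min.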
HP1b binding inh: HTS for Inhibitors of HP1-beta Chromodomain Interactions with Methylated Histone Tails; AlphaScreen HP1-beta / biotin-H3K9me3 peptide binding; Potency, µM (doses to about 114 µM), without a hit: top-dose activity change, negative = inhibition, usual class: inhibitors; 390,000 tested, 0.56% active; AID 540317, 2011; note: potency is the fitted concentration of half-maximal effect; nearly all actives have a fitted effect of over 70% in size
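Compound inhibition of the preformed complex between 50 nM HP1-beta and 50 nM biotinylated H3K9me3 peptide was read by AlphaScreen. Buffer was PBS pH 7.4 with 0.01% Tween-20. Incubations ran 30 min at room temperature, with 10 ug/mL donor/acceptor beads.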
JMJD2A Tudor: qHTS Assay for Inhibitors of JMJD2A-Tudor Domain; AlphaScreen JMJD2A-Tudor / H3K4me3 peptide binding; AID 504339, 2011; 390,000 tested, 4.4% active; Potency, µM (highest dose often 114 µM), for inactives: top-dose activity change, negative = inhibition, actives largely listed as inhibitors; Lysine-specific demethylase 4A (Homo sapiens), O75164; note: potency is the fitted concentration of half-maximal effect; % is set by controls: 0 for no effect and ±100 for the full control effect; nearly all actives have a fitted effect of over 50% in size
* marks the source's active call; other numbers are inactive results; ? = inconclusive; / = no result given; [ ] = remark or other dose. A selection: hits, their analogues and other compounds. The true share with any hit is near 11%. Unless noted, calls come from the whole dose curve; as a rule, active = well fitted inhibition curve with a large enough effect; inconclusive = small, poorly fitted or top-dose-only effect; inactive = no such curve, though single readings can be large or run the other way.

SMILES	G9a block	PI5P4Ka inh	BAZ2B block	L3MBTL1 block	HP1b binding inh	JMJD2A Tudor
S=C(NCC1CCCO1)N1CCN(c2nc(-c3ccccc3)cs2)CC1 (stereo unspecified)	50µM*	-9	?	-20%	-1%	?
O=C(CSc1nc2c(c(=O)[nH]1)CCC2)Nc1cc(C(F)(F)F)ccc1Cl	?	/	-15%	/	28%	-24%
Cc1cccc(Cn2c(CN3CCCC(C)C3)nc3c2c(=O)n(C)c(=O)n3C)c1 (stereo unspecified)	5%[59 µM]	/	/	/	45%	-5%
CC(=Nc1ccc(O)cc1)c1sc2ccccc2c1O	10µM*	2	-35%	-7%	0%	-10%
COc1ncc2nc(-c3ccccc3)c(=O)n(C3CC3)c2n1	-1%[0.501 µM]	/	/	/	/	/
COc1ccccc1N1CCN(c2ccc(-c3nc(-c4ccccc4)no3)cc2[N+](=O)[O-])CC1	-35%[59 µM]	/	-2%	/	2%	-13%
COc1ccc(/C=N/Nc2ccccc2C(=O)O)cc1Cn1cc([N+](=O)[O-])cn1	22µM*	?	50µM*	-27%	-15%	?
Cc1ccnc2c1ccc1cccnc12	13µM*	6	2.8µM*	3.5µM*	43%	5.6µM*
CCOc1ccc(NCc2cccn2-c2nnc(N3CCC(C(=O)NCCCN4CCCCC4C)CC3)s2)cc1 (stereo unspecified)	50µM*	2	?	/	-15%[57 µM]	40µM*
O=C(Nc1ncnc2sc3c(c12)CCCC3)c1ccncc1	45µM*	0	-20%	0%	12%	3%
Cc1ccc(-c2cc(C(=O)Nc3cccnc3)c3ccccc3n2)o1	8.9µM*	/	-33%	-13%	?	22µM*
O=C(/C=C/c1ccccc1)Nc1ccc2c(c1)C(=O)NC2=O	-3%	7	-6%	-6%	34%	-16%
Nc1ccc(-c2nc3ccc(-c4nc5ccc(N)cc5[nH]4)cc3[nH]2)cc1	22µM*	/	/	/	/	/
Cc1ccc(S(=O)(=O)CCC(=O)Nc2ccc(Br)cc2C)cc1	?	/	7%[57.1 µM]	/	-14%	-13%
N#Cc1ccc(S(=O)(=O)N2CCN(c3nc(-c4cccs4)nc4ccccc34)CC2)cc1	/	/	/	/	23%	-19%
CS(=O)(=O)c1cccc(C(=O)Nc2nnc(C3=COCCO3)o2)c1	-10%[0.501 µM]	0	18µM*	?	75%	3.2µM*
Nc1cccc2nsnc12	11µM*	-14	-5%	2%	-7%	-15%
COc1ccc(-c2cc(-c3ccccc3)nc(SCC(=O)Nc3ncc(C)s3)c2C#N)cc1	?	0	-33%	-7%	21%	-19%
COc1cc(N=Nc2c(O)c3ccccc3[nH]c2=O)c(OC)cc1N=Nc1ccccc1	45µM*	-17	?	-29%	?	?
CCOC(=O)c1c(N)sc(C(O)(C(F)(F)F)C(F)(F)F)c1-c1ccccc1	-2%	-3	-1%	/	?	?
COC(=O)c1sccc1NC(=O)CN(C)NS(=O)(=O)c1ccc(Cl)cc1	12%[59 µM]	/	-10%	1%	10%	-31%
CCOC(=O)c1cc(C#N)c(SCC(=O)OC)[nH]c1=O	/	-21	-9%	12%	31%	-6%
Cc1ccc(/C=C2\SC(=S)N(CCC(=O)NCCCN3CCOCC3)C2=O)cc1	-14%	2	-24%	/	11%	-36%
O=S(=O)(Nc1ccc(-c2ccc(N3CCCC3)nn2)cc1)c1ccc(OC(F)(F)F)cc1	6%[59 µM]	/	-11%	/	14%[57 µM]	-21%
COc1ccc(O)c(/C=N/n2c(-c3ccco3)csc2=Nc2cccnc2)c1	20%[59 µM]	-6	?	-20%	1%	-6%[57.1 µM]
SMILES	G9a block	PI5P4Ka inh	BAZ2B block	L3MBTL1 block	HP1b binding inh	JMJD2A Tudor
CNCCCOc1cccc(Oc2ccccc2)c1	/	4	50µM*	10%	8%	1.6µM*
COc1ccccc1NC(=O)c1cc(-c2ccc(C)o2)nc2ccccc12	40µM*	7	-12%	/	4%	-10%
C[C@@]12CCC(=O)C=C1CC[C@@H]1[C@@H]2[C@H](O)C[C@]2(C)[C@@H]1CC[C@]2(O)C(=O)CO	24%[21.5 µM]	/	/	/	/	/
O=C(Oc1ccc(-c2cnc3ccccc3n2)cc1)c1ccc(Cl)c([N+](=O)[O-])c1	?	-13	9%	?	7%	-10%
Nc1nc(-c2ccc([N+](=O)[O-])cc2)cs1	50µM*	-6	1%	4%	16%	-14%
CCNc1nc(NCC)nc(N/N=C/c2cc(OC)c(OC)c(OC)c2)n1	11%	3	-17%	-10%	42%	-4%
O=[N+]([O-])c1cccc2c(S(=O)(=O)N3CCOCC3)cccc12	/	?	?	-15%	0%	-35%
OC(CNCCC1C=Nc2ccccc21)Cn1c2ccc(Cl)cc2c2cc(Cl)ccc21 (stereo unspecified)	?	7	40µM*	-7%	?	40µM*
CN(C(=O)COC(=O)c1ccccc1Cc1ccccc1)c1c(N)n(Cc2ccccc2)c(=O)[nH]c1=O	50µM*	6	5%	6%	18%	-16%
Cn1c(SCC(=O)O)nnc1-c1ccc(NC(=O)c2ccc(Cl)c(Cl)c2)cc1	50µM*	-9	-1%	-3%	24%	-8%
CC1(C)CC(NC(=O)c2cc(S(=O)(=O)N3CCOCC3)c(Cl)cc2Cl)CC(C)(C)N1	8%[0.501 µM]	0	50µM*	7%	35%	-1%
Cn1c(=O)c2c(-c3ccc(Cl)cc3)n(Cc3ccccc3)cc2n(C)c1=O	6%[59 µM]	/	-21%	/	28%	-18%
CCn1c2ccccc2c2cc(NC(=O)CN(C)CC(=O)Nc3ccc(N4CCOCC4)cc3)ccc21	40µM*	-3	28µM*	-9%	-17%	?
CN(c1ccc(Cl)cc1)S(=O)(=O)c1nnc(NC(=O)C2CCCCC2)s1	2%[59 µM]	/	5%	/	51%	-12%
CCc1ccc(NC(=S)Nc2cccc3cnccc23)cc1	45µM*	-27	?	?	-4%	-15%
